# Hit rate of the full screen: of about 310,000 compounds, about 11,000 (3.5%) were called active. Not shown: some 8% with an inconclusive outcome. The entries come from a sample that favours actives as a whole. Unmarked numbers belong to inactive results. Calls come from the whole dose curve; as a rule, active = well fitted inhibition curve with a large enough effect; inconclusive = small, poorly fitted or top-dose-only effect, or effect the other way; inactive = flat fitted curve, though single readings scatter.
# Assay: VP16 counterscreen qHTS for inhibitors of ROR gamma transcriptional activity;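 note: Gal4-VP16 expression switched on by copper sulfate through the metallothionein promoter; nearly all actives have a fitted effect of over 50% in size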
# Details: Drosophila S2 Gal4-VP16 UAS-luciferase, luminescence, 20 h; series mostly up to 53.6 µM; activity, negative = inhibition: at the top concentration
# % is set by controls: 0 for no effect and ±100 for the full control effect; potency is the fitted concentration of half-maximal effect.
SMILES,"activity, negative = inhibition",Potency
CCn1c(-c2ccoc2C)n[nH]c1=S,-27%,
COc1cc(/C=C/CO)cc(OC)c1O[C@@H]1O[C@H](CO)[C@@H](O)[C@H](O)[C@H]1O,-3.49%,
O=C(NCc1cccc(Cl)c1)C1CCC(=O)N(C2CC2)C1 (stereo not drawn),-5.17%,
COCCNc1ccc(-c2n[nH]c(=O)c3ccccc23)cc1[N+](=O)[O-],-1.01%,
O=C(c1cn(-c2ccccc2)nc1-c1cccnc1)N1CCCCC1,4.94%,
Cc1cc(N2C(=O)C(O)=C(C(=O)c3ccc(C)o3)C2c2ccc(OCc3ccccc3)cc2)no1 (stereo not drawn),0.706%,
Cc1ccc(-c2csc(-c3c[nH]c4ccccc34)n2)cc1,13.1%,
CCc1ccc(CNC(=O)C2CCCN(c3nc4ccccc4o3)C2)cc1 (stereo not drawn),0.192%,
COc1ccc(C(=O)N(C)CC(O)c2ccccc2)cc1OC1CCN(C(C)=O)CC1 (stereo not drawn),-0.542%,
CCCCC(C(=O)OCC(=O)c1ccc(OC)cc1)N1C(=O)c2ccccc2C1=O (stereo not drawn),3.78%,
Cc1ccc(C)c(N2CCN(C(=O)CCCCCn3c(=S)[nH]c4ccc(N5CCOCC5)cc4c3=O)CC2)c1,,5.62 µM (active)
Cn1c(Nc2cccc(Cl)c2)nc2ccccc21,-12.6%,
O=C1CCC(C(=O)N2CCN(c3ccccc3Cl)CC2)CN1CC1CCCCC1 (stereo not drawn),0.387%,
CCCNC(=O)CSc1nc(Cc2ccccc2)nc2ccccc12,13.9%,
CCOCCCN1C(=O)C2C(C(=O)Nc3ccc(OCC)cc3)C3C=CC2(O3)C1C(=O)NC1CCCCC1 (stereo not drawn),-1.17%,
COc1ccc(/C=N/OCc2ccccc2C#N)c(OC)c1,5.87%,
CCCc1nc2sc3c(c2c(=O)n1NC(=O)CCCl)CCCC3,10.2%,
CC1CCN(C(=O)/C(=C\c2ccccc2)NC(=O)c2ccccc2)CC1,4.98%,
O=C(CN1C(=O)C2C3CCC(C3)C2C1=O)Oc1ccc2ccccc2c1 (stereo not drawn),-10.4%,
O=C(O)CCn1c(Cc2ccccc2)nc2ccccc21,-6.39%,
Nc1cc(N)nc(SCc2cccc(F)c2)n1,12.2%,
O=C(/C=C/c1ccc(Cl)cc1)NCCCn1ccnc1,9.13%,
O=C(CCCN1C(=O)/C(=C/c2ccco2)SC1=S)Nc1ccccc1,,12.6 µM (active)
Cc1ccc(C(=O)CCC(=O)N(C)CC(=O)Nc2c(Cl)cccc2Cl)cc1,-9.47%,
Cc1c(C(=O)N/N=C/c2ccccc2)[nH]c2c([N+](=O)[O-])cccc12,2.4%,
CC(=O)c1nc2ccccc2n1Cc1ccccc1,3.73%,

SMILES,"activity, negative = inhibition",Potency
CCc1ccc(C(=O)NC(=S)Nc2ccccc2N2CCOCC2)cc1,,3.16 µM (active)
S=c1[nH]c2ccccc2c2ccccc12,,17.8 µM (active)
CCn1c(=S)sc2c(=O)n(CC(=O)Nc3cccc(Br)c3)c(C)nc21,-2.31%,
C=CCNC(=S)NNc1ncnc2sc3c(c12)CC(C)(C)OC3,,7.08 µM (active)
O=C(Cn1c(NCCO)nc2ccccc21)c1ccc(Cl)cc1Cl,-4.09%,
CCCCn1c(=S)[nH]c2ccccc2c1=O,,5.01 µM (active)
CC(NC(=S)Nc1ccc(S(N)(=O)=O)cc1)c1ccc2c(c1)OCO2 (stereo not drawn),-0.45%,
O=C(COc1nsnc1N1CCOCC1)Nc1ccccc1Cl,1.93%,
CC(C)c1nc2ccc(C(=O)O)cc2[nH]1,,20 µM (active)
Cc1nc2ccccc2c(C)c1C(=O)c1ccc(F)cc1,10.9%,
Cc1onc(-c2ccccc2)c1C(=O)NNC(=S)NC(=O)c1ccc(F)cc1,,2 µM (active)
O=C(Oc1ccc(-c2nc(-c3ccccn3)no2)cc1)c1ccccc1,,6.31 µM (active)
CCCn1c(=O)c(C(=O)Nc2cc(C)ccn2)c(O)c2ccccc21,-14.8%,
CC(C)c1ccc(S(=O)(=O)N2CCN(C(=O)c3ccc(N4CCCC4)c([N+](=O)[O-])c3)CC2)cc1,4.28%,
O=C(Oc1cccc(C(=S)N2CCOCC2)c1)c1cccc(Cl)c1,-22.8%,
O=C(CCc1ccccc1)NCc1cccnc1,2.5%,
CCOc1cc(NC(=O)c2ccccn2)c(OCC)cc1NC(=O)c1ccc(OC)cc1,4.71%,
O=C(CN(Cc1ccc(Br)cc1)S(=O)(=O)c1ccccc1)NCc1ccncc1,-8.26%,
CCCN1CCC(=O)N(C(CSc2ccc(OC)cc2)Cc2ccccc2)CC1 (stereo not drawn),5.75%,
COc1ccccc1C(=O)NNC(=O)CCN1C(=O)/C(=C\c2ccccc2)SC1=S,-9.43%,
O=C(N/N=C/c1cccc(Br)c1)c1ccc(N2CCCC2=O)cc1,3.2%,
COc1cccc(-c2noc(C3CCCN(C(=O)c4ccc(F)cc4)C3)n2)c1 (stereo not drawn),24.3%,
COc1ccc(-c2csc(Nc3ccccn3)n2)cc1,-8.73% [at 10 µM],
CCc1ccc(-c2cc3c(=O)n(CC(=O)NCCCN4CCN(Cc5ccccc5)CC4)nc(C)n3n2)cc1,-6.24%,
Cc1ccc(C)c(N2CCN(S(=O)(=O)c3c(C)[nH]c(C)c3C(=O)N3CCCC3)CC2)c1,6.41%,
COc1ccccc1NC(=S)N1CCN(c2ccc(F)cc2)CC1,-3.46%,

SMILES,"activity, negative = inhibition",Potency
Cn1nccc1C(=O)NC1CCCc2c1cnn2-c1ccccc1F (stereo not drawn),,1.41 µM (active)
COc1ccc(Cl)cc1CSc1ncn[nH]1,0.416%,
COc1cccc(C(C(=O)NC2CCCC2)N(C(=O)c2ccco2)c2cccc(C(C)=O)c2)c1OC (stereo not drawn),8.49%,
COc1ccc(C(=O)NC2CC2)cc1OC1CCN(C/C=C/c2ccccc2)CC1,-1.34%,
COC(=O)COc1ccc(S(=O)(=O)Nc2ccc(NC(C)=O)cc2)cc1,-5.35%,
Cc1cc(Br)ccc1NC(=S)NC1CCCC1,,5.62 µM (active)
COc1cnc(-c2ccccn2)nc1Oc1ccc(C(C)(C)C)cc1,,12.6 µM (active)
O=C(Nc1ccc(Sc2ccc(Br)cc2)cc1)c1ccco1,,2.82 µM (active)
CCCCn1c(N)c(N(CC)C(=O)c2ccccc2C(F)(F)F)c(=O)[nH]c1=O,0.0447%,
CCCNC(=O)COc1coc(CN2CCN(Cc3ccccc3)CC2)cc1=O,-4%,
Cc1csc(NC(=O)CSc2nnc(-c3cccnc3)o2)n1,-3.93%,
CC(=O)c1ccc(Oc2cc(C)nc(-n3nc(C)cc3C)n2)cc1,,6.31 µM (active)
COc1cccc(NC(=O)c2ccc(S(=O)(=O)N(C)C)cc2)c1,24.2%,
COc1cc(/C=N/NC(=O)c2cccnc2)ccc1OC(=O)c1cccc(Br)c1,-17.9%,
CCc1ccc(NC(=O)Cn2nc(C)c([N+](=O)[O-])c2C)cc1,6.54%,
Cc1nnc2n1N=C(c1ccccc1)CS2,3.4%,
Cc1occc1C(=O)NC1CCCN(Cc2ccc(CC(C)C)cc2)C1 (stereo not drawn),-15.5%,
CCN(CC)c1ccc(/C=N/Nc2nc(C)cc(C)n2)c(O)c1,,4.47 µM (active)
O=C(CN1C(=O)COc2ccc(Cl)cc21)Nc1ccc(N2CCOCC2)cc1,-5.32%,
CCOc1cccc(/C=N/N2C(=O)CSC2=S)c1O,,12.6 µM (active)
COc1ccc(C(=O)NCc2nnc(SCC(=O)Nc3cccc(OC)c3)o2)cc1,-0.7%,
COC(=O)c1ccc(NC(=S)NN2CCOCC2)cc1,-5.05%,
Cc1cccc(-c2nc(CS(=O)CC(=O)NC(C)CCc3ccccc3)c(C)o2)c1 (stereo not drawn),3.03%,
Cc1nn(C)cc1C(=O)Nc1ccccc1Br,-0.656%,
Cc1ccc(-n2[nH]c(C)c(/C=N/N3C(=O)c4cccc5cccc(c45)C3=O)c2=O)cc1,,12.6 µM (active)
OC(CNCCc1ccc(Cl)cc1Cl)COc1ccccc1 (stereo not drawn),-1.98%,

SMILES,"activity, negative = inhibition",Potency
O=C(COc1ncnc2ccccc12)NC(=O)NCc1ccccc1,16.6%,
Cc1ccc(NC(=O)c2cc(-c3ccccc3O)n[nH]2)cc1C,-8.32%,
COc1cc(/C=N/O)cc(Br)c1OCc1cccc(Cl)c1,,11.2 µM (active)
CCOc1ccccc1N1CN(Cc2ccccc2)CNC1=S,,11.2 µM (active)
O=C(c1cc(C(F)(F)F)cc(C(F)(F)F)c1)N1CCC[C@@]2(CCN(c3ccccn3)C2)C1,-11.2%,
COC(=O)c1ccc(Nc2ncnc3sccc23)cc1,3.15%,
Cc1ccc(C)c(-n2c(SCC(=O)O)nc3sc4c(c3c2=O)CCCC4)c1,-15.4%,
COCCN(CCOC)C(=S)Nc1ccccc1Cl,-1.05%,
Cc1cccc(C)c1NC(=O)C(c1ccccc1)N1CC(=O)Nc2ccccc21 (stereo not drawn),1.67%,
Cn1c(CNC(=O)c2ccccc2F)nnc1SCc1ccc(F)cc1,-1.58%,
CC(=O)c1ccc(N2CCN(C(=O)CCNC(=O)Cn3ccc4ccccc4c3=O)CC2)cc1,2.36%,
COc1ccc(NC(=O)C2COc3ccccc3O2)cc1 (stereo not drawn),-10.7%,
CN(C)CCn1c(=S)[nH]c2ccc(Cl)cc2c1=O,-3.83%,
O=C(Cc1ccccc1)Nc1ccc(C(=O)Nc2ccccc2C(=O)O)cc1,5.24%,
CCC(=O)Nc1ccc2nc(C)n(Cc3ccccc3Cl)c(=O)c2c1,5.2%,
O=S(=O)(NC1CCCCC1N1CCN(c2ccccc2F)CC1)c1ccccc1 (stereo not drawn),1.87%,
NC(=O)COC(=O)/C=C/c1ccc2ccccc2n1,2.36%,
COc1ccc(CNC(=O)/C(C#N)=C/c2cccc(OC)c2OC)cc1,-3.25%,
COc1ccc([N+](=O)[O-])cc1NCC(=O)c1ccc(C)cc1,2.56%,
CC(=O)N1CCCc2cc(S(=O)(=O)N3CCCC(C(=O)N4CCN(c5cccc(Cl)c5)CC4)C3)ccc21 (stereo not drawn),,3.98 µM (active)
COc1ccc(OCC(=O)NNC(=O)c2ccc(-c3ccccc3)cc2)cc1,-1.67%,
S=C(NCc1cccnc1)Nc1ccc(Cl)cc1Cl,-10%,
O=C(NNC(=S)NC(=O)c1cn(-c2ccccc2)nc1-c1ccccc1)c1ccncc1,,8.91 µM (active)
Cc1ccc(C(=O)Nc2nnc(C3=COCCO3)o2)cc1C,,0.282 µM (active)
Cc1ccnc(N2C(=O)c3ccccc3C2Nc2ccc3c(c2)OCCO3)c1 (stereo not drawn),16%,
